In experiment [1] the test system is Wnt5a (protein binding on small-molecule microarray). Nature of the experiment: Wnt5a binders on small-molecule microarray, primary screen, biophysical, 635/667 nm fluorescence (AID 1142).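 Also: fluorescence read at 667 nm with signal to noise per printed feature.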 The following applies: 635 nm fluorescence, higher = more signal.
Experiment [2] can be described thus: cell viability in Huh7 cells, primary screen, cytotoxicity control for HCV replication inhibitor project, CellTiter-Glo luminescence, basal, 48 h (AID 1143).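 Also: Huh7 hepatoma cells carrying a hepatitis C replication reporter with no stimulus; test concentration not given here.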 The following applies: Huh7 HCV replicon, higher = more signal, called active from +8 up or from −8 down.
Experiment [3] can be described thus: P. aeruginosa biofilm formation inhibitors, primary screen, PAO1 strain, BacTiter-Glo luminescence, LB-PBS (AID 1144). The following applies: 12 h, higher = more signal.
Experiment [4] can be described thus: CREB reporter modulators without forskolin, primary screen, cell-based, PC12, CRE-LacZ reporter, unstimulated (AID 1145). The conditions noted are these: no forskolin, luminescence, 4.5 h, higher = more signal, called active from +8 up or from −8 down.
Experiment [5] is described as follows: CREB reporter modulators under forskolin, primary screen, cell-based, PC12, CRE-LacZ reporter, forskolin-stimulated (AID 1146).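 Also: PC12 cells with 6xCRE LacZ reporter stimulated by forskolin 10 µM; beta-galactosidase reporter signal reflecting CREB driven transcription.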 The conditions noted are these: luminescence, 4.5 h, higher = more signal, called active from +8 up or from −8 down.
Experiment [6] deals with Streptavidin (Streptomyces avidinii) (UniProt P22629). Nature of the experiment: streptavidin binders on small-molecule microarray, primary screen, artefact control for SMM compound annotation, biophysical, 635/667 nm fluorescence (AID 1147).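 Also: signal reflects streptavidin binding to arrayed compounds as a control protein.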 The following applies: streptavidin binding, higher = more signal.
Streptavidin (Streptomyces avidinii), sequence (P22629 whole entry, looked up): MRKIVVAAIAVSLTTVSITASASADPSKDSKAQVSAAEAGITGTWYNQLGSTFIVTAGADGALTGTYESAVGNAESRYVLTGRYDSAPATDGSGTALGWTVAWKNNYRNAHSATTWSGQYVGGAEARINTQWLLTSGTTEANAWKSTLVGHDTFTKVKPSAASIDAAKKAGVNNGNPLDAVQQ
The nature of experiment [7]: small-molecule binders of probe aInhba, primary screen, biochemical, small-molecule microarray, 635/667 nm fluorescence (AID 1148).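 Also: score merges 667nm spot fluorescence with signal-to-noise for antibody binding to printed compounds.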 The conditions noted are these: higher = more signal.
Experiment [8] has as its target Torsin-1A (Homo sapiens) (UniProt O14656). The experiment is described as follows: torsin A binders from cell lysate, primary screen, small-molecule microarray, wild-type, 635/667 nm (AID 1149). The following applies: COS7 hTOR1A-WT lysate, 635 nm fluorescence, higher = more signal.
For experiment [9] the target is unchanged. The experiment is described as follows: small-molecule binders of mutant TOR1A in lysate, primary screen, cell lysate, small-molecule microarray, COS7 lysate, 635/667 nm fluorescence (AID 1150).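 Also: score pools 667 nm emission and signal to noise measuring lysate protein binding.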 The following applies: COS7 hTOR1A mutant lysate, 635 nm fluorescence, higher = more signal.
Experiment [10] concerns Sonic hedgehog protein (Shh). The experiment is described as follows: small-molecule binders of Shh protein, primary screen, biochemical, small-molecule microarray, 635/667 nm fluorescence (AID 1151).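 Also: Shh protein binding to compounds spotted on small-molecule microarray slides; score combines spot fluorescence intensity with signal-to-noise across triplicate slides.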 The following applies: small-molecule microarray binding, 635 nm fluorescence; higher = more signal.
Experiment [11] is described as follows: E. coli DRC41 culture turbidity changes, primary screen, E. coli filamentation inducer project, strain DRC41, OD650, 48 h (AID 1152).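 Also: E. coli MC1000 strain DRC41 lacking acrAB efflux pump and sulA.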 The conditions noted are these: E. coli DRC41 (acrAB sulA), higher = more signal, called active from +8 up or from −8 down.
Experiment [12] in a line: small-molecule binders of probe aLefty1, primary screen, biochemical, small-molecule microarray, 635/667 nm fluorescence (AID 1153).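 Also: score merges spot fluorescence with signal-to-noise ratio from the scanned slide images.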 The conditions noted are these: higher = more signal.
The nature of experiment [13]: PSAC antagonists in infected red cells, primary screen, cell-based, P. falciparum Indochina, OD700, 1 h (AID 1154). The following applies: P. falciparum Indochina infected RBC osmotic lysis, higher = more signal, called active from +8 up or from −8 down.
Experiment [14] can be described thus: PSAC antagonists in infected red cells, primary screen, cell-based, P. falciparum Indochina, OD700, 2 h (AID 1155).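 Also: lysis reports solute entry through the parasite surface anion channel PSAC; channel blockers reduce lysis of infected cells.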 The following applies: P. falciparum Indochina infected erythrocytes, osmotic lysis OD700; higher = more signal, called active from +8 up or from −8 down.
A short description of experiment [15]: osmotic lysis modulators in infected erythrocytes, primary screen, PSAC antagonist project, cell-based, P. falciparum Indochina, OD700, 3 h (AID 1156). The following applies: higher = more signal, called active from +8 up or from −8 down.
Experiment [16] can be described thus: PSAC antagonists in infected red cells, primary screen, cell-based, P. falciparum Indochina, OD700, 18 h (AID 1157). The following applies: P. falciparum Indochina infected erythrocytes, osmotic lysis OD700, 18 h; higher = more signal, called active from +8 up or from −8 down.
Experiment [17] in a line: modulators of S6 phosphorylation in cells, primary screen, cell-based, A549, cytoblot, luminescence, serum-stimulated (AID 1158).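 Also: serum-stimulated A549 lung adenocarcinoma cells; signal is phosphorylated S6 detected by cytoblot immunostaining with HRP secondary.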 The conditions noted are these: A549 phospho-S6 cytoblot, 5 h, higher = more signal.
Experiment [18] deals with NADPH oxidase 2 (Homo sapiens) (UniProt P04839). Nature of the experiment: NOX2-dependent H2O2 signal modulators, primary screen, NOX inhibitor project, cell-based, HEK293-NOX2, PMA-stimulated, Amplex Red fluorescence (AID 1159). Also: test concentration not given here. The conditions noted are these: 45 min, higher = more signal, called active from +8 up or from −8 down.
NADPH oxidase 2 (Homo sapiens), sequence (P04839 whole entry, looked up): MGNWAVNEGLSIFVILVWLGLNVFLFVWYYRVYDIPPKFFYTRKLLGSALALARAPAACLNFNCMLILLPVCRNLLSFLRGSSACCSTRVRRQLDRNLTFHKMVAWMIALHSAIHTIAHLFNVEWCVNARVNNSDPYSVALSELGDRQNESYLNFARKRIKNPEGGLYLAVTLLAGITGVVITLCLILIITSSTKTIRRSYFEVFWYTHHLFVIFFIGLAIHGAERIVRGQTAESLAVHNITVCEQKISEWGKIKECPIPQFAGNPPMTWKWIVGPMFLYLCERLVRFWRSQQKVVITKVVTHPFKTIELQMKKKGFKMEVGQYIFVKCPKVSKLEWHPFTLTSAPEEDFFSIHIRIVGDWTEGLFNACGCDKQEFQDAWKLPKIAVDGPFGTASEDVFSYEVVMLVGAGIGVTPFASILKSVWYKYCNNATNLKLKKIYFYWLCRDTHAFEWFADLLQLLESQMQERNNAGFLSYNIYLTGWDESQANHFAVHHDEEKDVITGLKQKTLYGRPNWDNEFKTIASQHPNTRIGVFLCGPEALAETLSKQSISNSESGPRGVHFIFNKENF
Experiment [19] has as its target NADPH oxidase 4 (Homo sapiens) (UniProt Q9NPH5). Nature of the experiment: NOX4-dependent H2O2 signal modulators, primary screen, NOX inhibitor project, cell-based, HEK293-NOX4, tetracycline-induced, Amplex Red fluorescence (AID 1160). The following applies: 45 min, higher = more signal, called active from +8 up or from −8 down.
Experiment [20] deals with NADPH oxidase 5 (Homo sapiens) (UniProt Q96PH1). Nature of the experiment: NOX5-dependent H2O2 signal modulators, primary screen, NOX inhibitor project, cell-based, HEK293-NOX5, Amplex Red fluorescence (AID 1161). The conditions noted are these: HEK293-NOX5, ionomycin, 45 min, higher = more signal.
NADPH oxidase 5 (Homo sapiens), sequence (Q96PH1 whole entry, looked up): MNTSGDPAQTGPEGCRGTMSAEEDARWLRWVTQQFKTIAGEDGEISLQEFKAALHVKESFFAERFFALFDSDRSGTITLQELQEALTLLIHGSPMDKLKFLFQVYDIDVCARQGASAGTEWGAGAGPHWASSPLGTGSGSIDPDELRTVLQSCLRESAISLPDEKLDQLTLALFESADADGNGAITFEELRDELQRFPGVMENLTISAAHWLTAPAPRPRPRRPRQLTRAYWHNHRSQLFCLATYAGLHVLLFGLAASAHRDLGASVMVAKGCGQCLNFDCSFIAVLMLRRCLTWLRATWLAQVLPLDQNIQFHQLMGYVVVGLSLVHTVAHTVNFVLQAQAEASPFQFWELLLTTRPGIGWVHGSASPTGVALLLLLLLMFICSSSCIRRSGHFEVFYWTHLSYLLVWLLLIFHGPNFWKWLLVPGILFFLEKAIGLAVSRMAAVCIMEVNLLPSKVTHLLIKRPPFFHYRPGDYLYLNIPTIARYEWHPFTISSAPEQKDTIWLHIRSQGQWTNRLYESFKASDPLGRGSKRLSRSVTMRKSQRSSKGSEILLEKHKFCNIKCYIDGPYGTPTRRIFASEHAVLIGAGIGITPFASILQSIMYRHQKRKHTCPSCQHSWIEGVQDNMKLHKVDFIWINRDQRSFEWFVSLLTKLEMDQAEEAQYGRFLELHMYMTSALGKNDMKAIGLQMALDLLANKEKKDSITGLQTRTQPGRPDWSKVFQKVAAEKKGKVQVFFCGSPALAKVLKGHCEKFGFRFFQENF

Calls of active or inactive are those of the source. Unless noted, no rule for the calls is given here.

NADPH oxidase 4 (Homo sapiens), sequence (Q9NPH5 whole entry, looked up): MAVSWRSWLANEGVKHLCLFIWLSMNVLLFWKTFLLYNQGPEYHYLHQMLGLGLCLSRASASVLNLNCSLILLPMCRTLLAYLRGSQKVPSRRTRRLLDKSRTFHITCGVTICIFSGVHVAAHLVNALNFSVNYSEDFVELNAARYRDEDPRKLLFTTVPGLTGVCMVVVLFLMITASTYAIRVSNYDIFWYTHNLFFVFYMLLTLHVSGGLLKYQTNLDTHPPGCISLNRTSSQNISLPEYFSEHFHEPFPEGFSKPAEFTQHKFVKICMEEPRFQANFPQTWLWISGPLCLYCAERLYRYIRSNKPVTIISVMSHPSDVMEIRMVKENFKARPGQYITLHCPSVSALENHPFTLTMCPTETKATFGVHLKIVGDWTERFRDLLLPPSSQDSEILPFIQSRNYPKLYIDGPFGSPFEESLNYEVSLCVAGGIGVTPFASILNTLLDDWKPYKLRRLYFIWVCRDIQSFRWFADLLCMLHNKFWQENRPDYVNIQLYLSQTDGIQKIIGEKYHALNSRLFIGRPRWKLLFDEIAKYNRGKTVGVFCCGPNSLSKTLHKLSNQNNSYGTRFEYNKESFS
Torsin-1A (Homo sapiens), sequence (O14656 whole entry, looked up): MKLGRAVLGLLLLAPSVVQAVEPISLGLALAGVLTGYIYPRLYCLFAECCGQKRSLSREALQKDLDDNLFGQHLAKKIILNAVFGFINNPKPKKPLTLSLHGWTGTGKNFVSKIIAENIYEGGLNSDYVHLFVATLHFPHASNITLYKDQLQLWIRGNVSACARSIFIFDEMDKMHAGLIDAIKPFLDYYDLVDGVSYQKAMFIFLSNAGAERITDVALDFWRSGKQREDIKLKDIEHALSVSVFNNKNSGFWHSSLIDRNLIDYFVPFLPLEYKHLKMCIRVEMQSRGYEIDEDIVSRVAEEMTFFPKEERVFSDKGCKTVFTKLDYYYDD

As to `CCOC(=O)C1=CCC(c2cc3ccccc3[nH]2)N(CCN2CC(C(=O)OCC)=CCC2c2cc3ccccc3[nH]2)C1` (stereo not given), the composite z-score in experiment [1] came to 0.125; in [6], 0.428; in [7], 0.162; in experiment [8], 0.0418; in experiment [9] it was 0.104; in experiment [10] it was 0.54. For the same compound, the composite z-score in [12] is 0.379. Moreover, the z-score was -1.74 (inactive) in experiment [2]; -1.85 (inactive) in experiment [3]; -0.275 (inactive) in experiment [4]; -0.684 (inactive) in experiment [5]; -0.889 (inactive) in [11]; 4.01 (inactive) in experiment [13]. Also, the z-score in experiment [14] is 1.41 (inactive); in experiment [15], 2.42 (inactive); in experiment [16] it was 1.03 (inactive); in [17], 1.56; in [18] it was -0.756 (inactive); in [19] it was -0.315 (inactive). The compound further returned a z-score in experiment [20] of -0.307.

In the case of `CCCN1C(=O)[C@]2(CCC(=O)OC(C)(C)C)N=C(c3ccc(OCCCO)cc3)O[C@@H]2c2ccccc21`, the composite z-score is 0.456 in experiment [1]; -0.374 in experiment [6]; 0.173 in experiment [7]; 1.51 in experiment [8]; 0.111 in experiment [9]; 1.7 in [10]. In [12], this compound came in with a composite z-score of 0.26. In addition, the z-score in experiment [2] is -4.35 (inactive); in experiment [3] it was -0.543 (inactive); in experiment [4], 0.512 (inactive); in [5], -1.44 (inactive); in experiment [11] it was 0.239 (inactive); in experiment [13], 34.1 (active). In addition, the z-score was 36.8 (active) in experiment [14]; 2.57 (inactive) in experiment [15]; 8.76 (active) in [16]; -0.0347 in [17]; -3.07 (inactive) in [18]; -0.483 (inactive) in experiment [19]. The z-score in [20] is -1.51.

Regarding `C=CCC(OC(C)=O)[C@@H]1[C@@H](N(Cc2cc3ccccc3o2)C(=O)Cc2ccc(OC)cc2)c2cc(OCCCO)ccc2N1C(=O)c1ccc2ccccc2n1` (stereo not given in full), the composite z-score in [1] is -0.124; in experiment [6], 0.229; in [7] it was -0.0103; in experiment [8] it was 0.135; in experiment [9], -0.136; in experiment [10] it was 0.0685. Moreover, the composite z-score in [12] amounted to 0.231. In addition, the z-score was -1.03 (inactive) in [2]; 0.267 (inactive) in experiment [3]; 4.52 (inactive) in [4]; -0.24 (inactive) in experiment [5]; 0.697 (inactive) in experiment [11]; 2.75 (inactive) in [13]. The z-score in experiment [14] was 0.567 (inactive); in experiment [15], 0.867 (inactive); in experiment [16], 0.186 (inactive); in [17] it was 0.856; in [18] it was 0.226 (inactive); in [19], -1.14 (inactive). The same compound showed a z-score in experiment [20] of 1.52.

On to `C=CCNC(=O)[C@H]1[C@@H]2C(=O)O[C@@H](c3ccccc3)[C@@H](c3ccccc3)N2[C@@H](c2ccc(OCCO)cc2)[C@]12C(=O)Nc1ccc(C#CC3(O)CCCCCC3)cc12`, for which the composite z-score in [1] is 0.564; in experiment [6], 0.618; in experiment [7], 0.108; in [8], 0.406; in experiment [9], 0.564; in [10], 1.31. The compound further had a composite z-score in experiment [12] of 0.523. In addition, the z-score in [2] is -3.3 (inactive); in [3], 0.15 (inactive); in [4], -0.329 (inactive); in [5], 0.566 (inactive); in experiment [11], 0.803 (inactive); in experiment [13] it was 2.48 (inactive). Besides, the z-score in experiment [14] was 1.54 (inactive); in [15], -0.441 (inactive); in experiment [16] it was 0.311 (inactive); in experiment [17], 0.977; in experiment [18], 1.94 (inactive); in experiment [19] it was 1.18 (inactive). Besides, the z-score in experiment [20] is 0.902.

Take `COc1ccc(C(O)C2C=CC3C(=O)N(c4ccccc4)C(=O)C3N2Nc2ccc([N+](=O)[O-])cc2)c2ccccc12` (stereo not given): the composite z-score in experiment [1] was 0.328; in [6], 1.86; in experiment [7], 0.12; in experiment [8], 0.771; in experiment [9] it was 0.163; in experiment [10], 0.0892. In addition, the composite z-score in experiment [12] worked out at 0.364. Besides, the z-score in [2] is -0.8 (inactive); in experiment [3] it was -0.557 (inactive); in experiment [4], -0.228 (inactive); in [5] it was -0.838 (inactive); in experiment [11] it was -1.31 (inactive); in [13], 9.23 (active). Besides, the z-score in experiment [14] is 2.13 (inactive); in experiment [15], 0.722 (inactive); in experiment [16], 1.12 (inactive); in [17], -0.446; in experiment [18], -0.273 (inactive); in [19], -0.96 (inactive). This compound returned a z-score in [20] of -1.55.
